The whole screen tested about 2,100 compounds, of which about 1,100 (52%) were called active. Another 27% or so got no clear call; they are omitted. So high a share suggests a set chosen from earlier hits. The list shows a part of the results. Values without a mark were called inactive. Calls follow the shape of the dose curve; as a rule, active = well fitted inhibition curve with a large enough effect; inconclusive = small, poorly fitted or top-dose-only effect; inactive = no such curve, though single readings can be large or run the other way.
Potency is read from the fitted curve at half-maximal effect.

Chain of DNA dC->dU-editing enzyme APOBEC-3G (Homo sapiens) (Q9HC16 whole entry, looked up): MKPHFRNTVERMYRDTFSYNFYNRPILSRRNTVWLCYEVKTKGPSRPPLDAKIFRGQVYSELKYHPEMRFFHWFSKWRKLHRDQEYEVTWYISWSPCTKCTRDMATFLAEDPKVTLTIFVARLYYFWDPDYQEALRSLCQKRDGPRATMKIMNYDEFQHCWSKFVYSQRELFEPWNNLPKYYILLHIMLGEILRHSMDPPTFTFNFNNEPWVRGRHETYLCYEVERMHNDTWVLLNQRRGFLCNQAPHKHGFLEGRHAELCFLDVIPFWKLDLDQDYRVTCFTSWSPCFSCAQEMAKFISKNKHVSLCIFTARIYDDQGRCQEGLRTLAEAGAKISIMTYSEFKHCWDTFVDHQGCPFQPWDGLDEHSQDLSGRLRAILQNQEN

The target in the assay is DNA dC->dU-editing enzyme APOBEC-3G (Homo sapiens) (UniProt Q9HC16). Description: qHTS for inhibitors of Vif-A3G interactions: Cherry picks counterscreen.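 Also: hits raise yellow fluorescence by blocking Vif-driven A3G-eYFP degradation; nearly all actives have a fitted effect of over 70% in size.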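 As to max response: max response given as percent of control signal.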 Conditions: HeLa A3G-eYFP + Vif (tagged APOBEC3G with the HIV-1 protein that degrades it), eYFP fluorescence, 24 h. An outline of the steps:
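HeLa cells stably expressing A3G-eYFP and Vif were treated for 24 h at 37 deg C with compounds at several concentrations; yellow fluorescence (Ex 488 nm, Em 500-530 nm) read by Acumen Explorer, MG132 as positive control.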
Background: qHTS replaces the single test concentration by a dilution series.
On to `CC(C)OC(=O)c1c2c(n3ccccc13)C(=O)c1ccccc1C2=O`, for which the Potency is 2.59 µM (active).

Turning to `COCCN1C(=O)/C(=C/c2ccc(N3CCCC3)cc2C)SC1=S`, the Potency is 4.11 µM (active).

Consider `Cc1cc(NC(=O)/C(C#N)=C/c2ccc(-c3ccc(SC(F)F)cc3)o2)n(-c2ccccc2)n1`, for which the Potency is 4.61 µM (active).

Consider `COc1cc(/C=N/Nc2cc(C)nc(NS(=O)(=O)c3ccccc3)n2)ccc1O`, for which the max response was -5.07%.

Take `CN(C)c1ccc(/C=C(\C#N)C(=O)Nc2nc3c(s2)CCN(Cc2ccccc2)C3)cc1`: the Potency was 0.396 µM (active).

On to `CCC[N+](C)(C)c1ccc(/C=C/c2ccncc2)cc1`, for which the Potency was 16.4 µM (active).

As to `CC(=O)Nc1cccc(-c2ccnc3c2CC(C(=O)Nc2ccc4c(c2)OCO4)O3)c1` (stereo unspecified), the Potency is 1.25 µM (active).

For `COc1ccc(S(=O)(=O)NCc2ccccn2)cc1NC(=O)c1ccccc1`, the Potency was 15.8 µM (active).

Regarding `O=C(NCC1CCCO1)c1nn2c(C(F)(F)F)cc(-c3cc(Br)cs3)nc2c1Br` (stereo unspecified), the Potency is 16.4 µM (active).

Consider `Cc1ccc2nccc(/C=C/c3ccc(N(C)C)cc3)c2c1`, for which the Potency was 11.6 µM (active).

Regarding `COc1cccc(CNCCSc2nnnn2C)c1OCc1ccc(F)cc1`, the max response is 2.02%.

As to `Cc1ccccc1/C=C\c1nc2ccccc2c(=O)[nH]1`, the Potency was 11.2 µM (active).

Consider `CCCCCCn1c(=O)[nH]c2nc3cc(N)ccc3nc2c1=O`, for which the max response was 36.1%.

As to `CCCc1nc2c(C)cc(Br)cn2c1Cc1ccccc1`, the max response is -5.65%.

Take `COc1cc(C(=O)N/N=C/c2ccccn2)cc(OC)c1OC`: the Potency is 12.5 µM (active).

`CC(=O)c1ccc2cccc3c2c1N=CN3C`: the Potency was 12.5 µM (active).

As to `Cc1ccccc1OCC(=O)NNC(=O)Nc1ccc(Cl)cc1`, the Potency is 6.27 µM (active).

Regarding `Cc1ccc(C(=O)NCCn2c(N)c(C#N)c3nc4ccccc4nc32)cc1`, the Potency is 23.1 µM (active).

In the case of `CCn1ncc(/C=N\NC(=O)c2csc3ccccc23)c1C`, the Potency was 5.59 µM (active).

For `Cc1ccc(-c2nc3sc(C#N)c(N)n3c(=O)c2C#N)cc1`, the Potency was 25.9 µM (active).

Turning to `CC1CCN(c2ccc3c(c2)S(=O)(=O)c2cccc(C(=O)NCc4cccc(F)c4)c2C3=O)CC1`, the Potency is 14 µM (active).

For `Cc1ccc(CNC(=O)C2CC(c3cc(C(F)(F)F)cc(C(F)(F)F)c3)=NO2)o1` (stereo unspecified), the Potency was 8.86 µM (active).

As to `Cc1ccc(-c2nc(SCCOc3ccccc3C)n3[nH]c(=O)cc3n2)cc1`, the max response was 23%.

With `O=C1S/C(=C/c2ccc(N3CCOCC3)o2)C(=O)N1Cc1ccc(F)cc1`, the Potency is 7.04 µM (active).

On to `O=C(NN=Cc1c(O)ccc2ccccc12)c1ccc2c(c1)OCO2`, for which the max response is 1.53%.

Turning to `COc1ccc2[nH]cc(/C=C/c3cc[n+](C)cc3)c2c1`, the Potency is 9.2 µM (active).

As for `O=C(N/N=C/C=C/c1ccco1)c1ccncc1`, the max response was 0.191%.

Take `Cc1noc(C)c1COc1cccc(C(=O)OCC(=O)N2CC(=O)Nc3ccccc32)c1`: the Potency was 5.59 µM (active).

Take `COc1cc(/C=C2/SC(=S)N(Cc3ccccc3)C2=O)cc(Cl)c1O`: the Potency is 2.23 µM (active).

In the case of `O=C(c1[nH]c(C(F)(F)F)nc1-c1ccccc1)N1CCN(c2ccccc2)CC1`, the Potency was 3.53 µM (active).

With `COc1ccc(NC(=O)c2c(Cl)n(C)c3ccccc23)cc1`, the Potency was 14 µM (active).

For the compound `COc1ccc(NS(=O)(=O)c2cc(NC(=O)c3ccc(=O)[nH]c3)ccc2N2CCCC2)cc1`, the Potency was 5.59 µM (active).

For `CC(O)CN(CC(C)O)c1ccc2c(c1)Cc1cc([N+](=O)[O-])ccc1-2` (stereo unspecified), the Potency is 0.58 µM (active).

On to `Nc1ccccc1/C=C/c1ccnc2ccccc12`, for which the Potency was 16.4 µM (active).

Regarding `CCN(CC)c1ccc(/C=C(/C#N)c2nc3ccccc3[nH]2)c(OC(C)C)c1`, the max response was 42%.

Take `CCOC(=O)c1c(-c2ccc(OC)cc2)csc1/N=C/C1C(=O)CCCC1=O`: the max response is -18.7%.

`COc1cc(C2c3cc4c(cc3C(OC3OC5COC(c6cccs6)OC5C(O)C3O)C3COC(=O)C23)OCO4)cc(OC)c1O` (stereo unspecified): the max response was -84.8%.

For the compound `CC(=O)c1cccc(-c2ccnc3c2CC(C(=O)NCC2CCOCC2)O3)c1` (stereo unspecified), the Potency is 5.59 µM (active).

Regarding `CC(C)OC(=O)c1ccc(NCc2cc(O)ccc2O)cc1Cl`, the max response is -19.4%.

As for `O=C(COc1ccccc1-c1ccccc1)NN=C1CCCC1`, the max response is -18.6%.

`CCN(CC)c1ccc2cc(-c3nc(-c4ccccc4)no3)c(=O)oc2c1`: the Potency was 2.06 µM (active).

On to `CCOc1ccccc1N1CC(c2nc3ccccc3n2Cc2c(C)cc(C)cc2C)CC1=O` (stereo unspecified), for which the max response is -2.71%.

Turning to `COc1ccccc1NS(=O)(=O)c1cc([N+](=O)[O-])ccc1N/N=C/c1c(C)[nH]c2ccccc12`, the Potency is 2.8 µM (active).

Take `COc1ccc(N2CC(C(=O)N/N=C/c3ccc(C)cc3)CC2=O)cc1` (stereo unspecified): the Potency is 7.04 µM (active).

For the compound `CSc1ccc(/C=N/NC(=O)c2ccccc2Cl)cc1`, the Potency is 12.5 µM (active).

In the case of `CCC1CCCCN1CCCNC(=O)c1ccc2c(c1)N(Cc1ccccc1F)C(=O)c1ccccc1S2(=O)=O` (stereo unspecified), the Potency was 4.61 µM (active).

On to `CCN1/C(=C/C=C2/SC(=Nc3cccc4ncccc34)N(C)C2=O)Sc2ccccc21`, for which the Potency is 4.11 µM (active).

`CCOC(=O)N1CCN(C(=O)c2ccccc2-c2ccccc2)CC1`: the Potency was 5.59 µM (active).

For the compound `CCOC(=O)Cn1c(=O)c(-c2cc(Br)ccc2N)nc2ccccc21`, the Potency is 8.2 µM (active).

`COc1ccc(C(=O)NC2CCCc3ccccc32)cc1[N+](=O)[O-]` (stereo unspecified): the Potency is 7.04 µM (active).

For `CC(=O)Oc1c(-c2ccc(Br)o2)oc2ccccc2c1=O`, the max response was -10.4%.

`CSc1nc(Sc2ccccc2Cl)c2ccccc2n1`: the max response was -6.36%.

Regarding `CCN1CCc2c(sc(NC(=O)c3ccc(S(=O)(=O)N(CC)c4ccccc4)cc3)c2C(N)=O)C1`, the Potency is 5.59 µM (active).

With `COc1cc(CNCCSc2nnnn2C)ccc1OCc1c(F)cccc1Cl`, the max response was 28.9%.

In the case of `CC(=O)c1c(C)oc2c1cc(NS(=O)(=O)c1ccc(Br)cc1)c1ccccc12`, the Potency was 1.64 µM (active).

For `Cc1ccc(S(=O)(=O)Nc2cc(Cl)c(O)c3ncccc23)cc1`, the max response was 10.1%.

On to `O=c1[nH]c2cc(Br)cnc2nc1/C=C(\O)c1ccc(F)cc1`, for which the Potency was 18.4 µM (active).

Take `COc1ccc(NC(=O)CN2C(=O)C3(SCC(=O)N3c3ccccc3)c3ccccc32)cc1Cl` (stereo unspecified): the max response is 10.4%.

Turning to `O=C(N/N=C/c1ccc2c(c1)OCO2)c1cccc2ccccc12`, the Potency is 9.94 µM (active).

Turning to `CCN(CC)c1ccc(/C=C2\C(=N)N3N=C(CC(=O)N4CCOCC4)SC3=NC2=O)cc1`, the Potency was 1.58 µM (active).

Take `Cc1cccc(OCCOc2ccccc2C=C(C#N)C#N)c1`: the Potency is 22.3 µM (active).

Turning to `Cc1cc(C(F)(F)F)c(C#N)c(SCC(=O)Nc2nc3ccccc3s2)n1`, the Potency was 18.4 µM (active).

Take `C[C@H]1CN([C@@H](C)CO)C(=O)Cc2cc(NC(=O)CCC(F)(F)F)ccc2O[C@H]1CN(C)S(=O)(=O)c1ccc(F)cc1`: the Potency is 7.9 µM (active).

Turning to `CCN(CC)c1ccc(C=NNc2ccc([N+](=O)[O-])cn2)cc1`, the Potency was 1.3 µM (active).

Consider `CN(C)CCOc1ccc2c(c1)C(=O)C(=Cc1ncc([N+](=O)[O-])n1C)C2`, for which the Potency is 8.86 µM (active).

With `CCOC(=O)/C(=C/C1=CC(=C/N(C)C)/C(=O)O1)C(C)=O`, the max response is 1.47%.

For `Cc1cccc(N2CCN(C(=O)c3cccc(N4CCCC4=O)c3)C(C)C2)c1` (stereo unspecified), the Potency was 14 µM (active).

Regarding `Cc1ccc2c(/C=C/c3c[nH]c4ccccc34)ccnc2c1C`, the Potency was 5.8 µM (active).

Regarding `CCN(CC)C(=O)c1sc2nc(-c3cccs3)cc(-c3ccc(Cl)cc3)c2c1N`, the Potency was 15.8 µM (active).

For `Cc1ccc(C(=O)Nc2sc(Cc3ccc4c(c3)OCO4)c(C)c2C(N)=O)cc1`, the Potency was 18.4 µM (active).

For the compound `N#Cc1c(-c2ccccc2)c(-c2ccccc2)nn(CC(=O)NNC(=O)Nc2ccccc2)c1=O`, the Potency is 1.98 µM (active).

In the case of `COc1ccccc1C(=O)N1CCN(c2cccc(Cl)c2)CC1`, the Potency is 1.4 µM (active).

For `CCCOc1cc(N(CC)CC)ccc1/C=C(/C#N)c1nc2ccc(C)cc2[nH]1`, the max response was 37.6%.

As for `Cc1cc(C)cc(C(=O)N2CC(=O)Nc3ccccc32)c1`, the Potency was 0.704 µM (active).

Turning to `CCN1C(=S)SC(=O)C1=C1C=C(C)N(Cc2ccco2)C(C)=C1`, the Potency is 15.8 µM (active).

On to `Cc1ccc(CNC(=O)Cc2ccc(-n3cccc3)cc2)cc1`, for which the Potency was 1.98 µM (active).

For the compound `Cc1cc(C)nc(-n2nc(C)cc2NC(=O)c2ccc(F)cc2F)n1`, the max response was -9.45%.

In the case of `CCOC(=O)Nc1cc2c(c(N)n1)N=C(c1ccccc1)CN2`, the Potency is 0.058 µM (active).

Regarding `COc1cc(C(=O)N/N=C/C2CC=CCC2)cc(OC)c1OC` (stereo unspecified), the max response is -11.5%.

Take `Cc1ccc(N2C(=O)c3cccc4c(N5CCN(C)CC5)ccc(c34)C2=O)c2cccnc12`: the Potency is 15.8 µM (active).

`C=CCN1C(=O)c2cccc3c(N4CCCCC4)ccc(c23)C1=O`: the Potency was 18.4 µM (active).

Turning to `CC(=O)Nc1ccc(-c2ccnc3c2CC(C(=O)Nc2cccc(N(C)C)c2)O3)cc1` (stereo unspecified), the Potency is 9.94 µM (active).

Consider `OCC[n+]1ccc(/C=C/c2c[nH]c3ccccc23)cc1`, for which the Potency was 18.4 µM (active).

As for `N#C/C(=C\c1ccc(N2CCOCC2)o1)c1ccccc1`, the Potency was 14 µM (active).

`Cc1noc(C)c1COc1ccc(C(=O)NNC(=O)c2ccccc2F)cc1`: the Potency is 8.86 µM (active).

In the case of `COc1ccc(NC(=O)c2ccc3c(c2)c(C)c(C)n3Cc2ccc(F)cc2)cc1`, the Potency is 5.17 µM (active).

Consider `Cc1cccc2[nH]cc(/C=C3/C=Nc4ccccc43)c12`, for which the Potency was 18.4 µM (active).

In the case of `COc1ccc2nc(Nc3nc(CSc4ccc(C)cc4)cc(=O)[nH]3)nc(C)c2c1`, the max response is -26.4%.

For the compound `Cc1ccc2c(Cl)c(C)c(N3CCCC3)nc2n1`, the max response was -28.8%.

In the case of `c1ccc(Nc2nc(-c3ccccn3)cs2)cc1`, the max response was 16.2%.

`Cc1ccc(S(=O)(=O)C(C#N)c2nc3ccccc3nc2N2CCCC2)cc1` (stereo unspecified): the Potency was 16.4 µM (active).

Take `CCOC(=O)c1[nH]c(C)c(C(=O)Nc2ccccc2C)c1C`: the Potency is 6.27 µM (active).

On to `C=CCNC(=S)N/N=C/c1ccc(C)cc1C`, for which the max response was -13.8%.

For `Cc1cc(C)c(C(=O)N(CCN(C)C)CC2CCCN(Cc3ccccc3F)C2)o1` (stereo unspecified), the max response was 0.428%.

On to `Cc1cccc(C)c1OCCNC(=O)C(=O)NCc1ccco1`, for which the Potency was 2.8 µM (active).

Regarding `CCOC(=O)/C=c1\s/c(=C\c2c(OC)ccc3ccccc23)c(=O)n1CC(=O)NCC1CCCO1` (stereo unspecified), the Potency was 14.6 µM (active).

Values taken from PubChem BioAssay AID651813 (National Center for Advancing Translational Sciences (NCATS), 2012).
